# Assay results from the supplement of paper PMC8728848.
# Many of the other results were omitted from the sample, so the strongest signals are more common in it than they were.
# B1: Gal 8 (Homo sapiens), O00214 (protein)
# chain: MMLSLNNLQNIIYNPVIPFVGTIPDQLDPGTLIVIRGHVPSDADRFQVDLQNGSSMKPRADVAFHFNPRFKRAGCIVCNTLINEKWGREEITYDTPFKREKSFEIVIMVKDKFQVAVNGKHTLLYGHRIGPEKIDTLGIYGKVNIHSIGFSFSSDLQSTQASSLELTEISRENVPKSGTPQLPSNRGGDISKIAPRTVYTKSKDSTVNHTLTCTKIPPMNYVSKRLPFAARLNTPMGPGRTVVVKGEVNANAKSFNVDLLAGKSKDIALHLNPRLNIKAFVRNSFLQESWGEEERNITSFPFSPGMYFEMIIYCDVREFKVAVNGVHSLEYKHRFKELSSIDTLEINGDIHLLEVRSW
# B2: LysMD3 (Homo sapiens), Q7Z3D4 (protein)
# chain: MAGRHQNRSFPLPGVQSSGQVHAFGNCSDSDILEEDAEVYELRSRGKEKVRRSTSRDRLDDIIVLTKDIQEGDTLNAIALQYCCTVADIKRVNNLISDQDFFALRSIKIPVKKFSSLTETLCPPKGRQTSRHSSVQYSSEQQEILPANDSLAYSDSAGSFLKEVDRDIEQIVKCTDNKRENLNEVVSALTAQQMRFEPDNKNTQRKDPYYGADWGIG
# Experiments:
# Assay in all cases: glycan array binding signal (z-score within array); higher = stronger binding
# Details in all cases: glycan notation: IUPAC condensed, linker removed
# [1] = target: Fuc(a1-2)Gal(b1-3)GalNAc(b1-3)Gal(a1-4)Gal(b1-4)Glc
# Procedure, shortened: (§1)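 The binding signal is a Z-score computed within each array and averaged over linkers. Arrays of the same protein sequence at different concentrations or buffers were also averaged together. Data originate from 3228 arrays in the Consortium for Functional Glycomics database, kept only where the protein sequence was available.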
# Fuc(a1-2)Gal(b1-4)Glc6S = target: Fuc(a1-2)Gal(b1-4)Glc6S
# Procedure, shortened: as §1
# [2] = target: Fuc(a1-2)Gal(b1-4)[Fuc(a1-3)]GlcNAc(b1-3)Gal(b1-4)[Fuc(a1-3)]GlcNAc(b1-3)Gal(b1-4)[Fuc(a1-3)]GlcNAc
# Procedure, shortened: as §1
# Fuc(a1-2)Gal6S(b1-4)Glc = target: Fuc(a1-2)Gal6S(b1-4)Glc
# Procedure, shortened: as §1
# [3] = target: Fuc(a1-2)[Gal(a1-3)]Gal(b1-3)GlcNAc
# Procedure, shortened: as §1
# [4] = target: Fuc(a1-2)[Gal(a1-3)]Gal(b1-4)Glc
# Procedure, shortened: as §1
# [5] = target: Fuc(a1-2)[Gal(a1-3)]Gal(b1-4)GlcNAc
# Procedure, shortened: as §1
# [6] = target: Fuc(a1-2)[GalNAc(a1-3)]Gal(b1-4)Glc
# Procedure, shortened: as §1
# [7] = target: Fuc(a1-2)[GalNAc(b1-3)]Gal
# Procedure, shortened: as §1
# [8] = target: Fuc(a1-3)[Gal(b1-4)]GlcNAc6S
# Procedure, shortened: as §1
# Gal(a1-3)Gal(b1-4)GlcNAc = target: Gal(a1-3)Gal(b1-4)GlcNAc
# Procedure, shortened: as §1
# Gal(b1-2)Gal = target: Gal(b1-2)Gal
# Procedure, shortened: as §1
# [9] = target: Gal(b1-3)GalNAc(b1-4)Gal(b1-4)Glc
# Procedure, shortened: as §1
# [10] = target: Gal(b1-3)[Fuc(a1-4)]GlcNAc
# Procedure, shortened: as §1
# [11] = target: Gal(b1-3)[Fuc(a1-4)]GlcNAc(b1-3)Gal(b1-4)GlcNAc
# Procedure, shortened: as §1
# [12] = target: Gal(b1-4)GlcNAc(b1-3)Gal(b1-4)Glc
# Procedure, shortened: as §1
# [13] = target: Gal3S(b1-3)[Fuc(a1-4)]GlcNAc
# Procedure, shortened: as §1
# Gal3S(b1-4)Glc = target: Gal3S(b1-4)Glc
# Procedure, shortened: as §1
# Gal4S(b1-4)GlcNAc = target: Gal4S(b1-4)GlcNAc
# Procedure, shortened: as §1
# [14] = target: GalNAc(b1-3)Gal(a1-4)Gal(b1-4)GlcNAc
# Procedure, shortened: as §1
# GlcA(b1-3)Gal = target: GlcA(b1-3)Gal
# Procedure, shortened: as §1
# GlcNAc(b1-3)Gal = target: GlcNAc(b1-3)Gal
# Procedure, shortened: as §1
# [15] = target: GlcNAc(b1-4)Gal(b1-4)GlcNAc
# Procedure, shortened: as §1
# GlcNAc(b1-4)GlcNAc = target: GlcNAc(b1-4)GlcNAc
# Procedure, shortened: as §1
# [16] = target: Neu5Ac(a2-3)Gal(b1-3)GlcNAc(b1-3)Gal(b1-3)GlcNAc
# Procedure, shortened: as §1
# [17] = target: Neu5Ac(a2-3)Gal(b1-4)GlcNAc(b1-6)[Gal(b1-3)]GalNAc
# Procedure, shortened: as §1
# [18] = target: Neu5Ac(a2-6)Gal(b1-4)GlcNAc(b1-2)Man(a1-3)[GlcNAc(b1-2)Man(a1-6)]Man(b1-4)GlcNAc(b1-4)GlcNAc
# Procedure, shortened: as §1
# [19] = target: Neu5Ac(a2-6)Gal(b1-4)GlcNAc(b1-2)Man(a1-6)[GlcNAc(b1-2)Man(a1-3)]Man(b1-4)GlcNAc(b1-4)GlcNAc
# Procedure, shortened: as §1
# [20] = target: Neu5Ac(a2-6)Gal(b1-4)GlcNAc(b1-3)Gal(b1-4)[Fuc(a1-3)]GlcNAc(b1-3)Gal(b1-4)[Fuc(a1-3)]GlcNAc
# Procedure, shortened: as §1
# [21] = target: Neu5Gc(b2-6)Gal(b1-4)GlcNAc
# Procedure, shortened: as §1
# GlcNAc(b1-3)GalNAc = target: GlcNAc(b1-3)GalNAc
# Procedure, shortened: as §1
# [22] = target: GlcNAc(b1-4)[GlcNAc(b1-6)]GalNAc
# Procedure, shortened: as §1
# GlcNAc(b1-6)GalNAc = target: GlcNAc(b1-6)GalNAc
# Procedure, shortened: as §1
# [23] = target: Man(a1-2)Man(a1-3)[Man(a1-2)Man(a1-6)]Man(a1-6)[Man(a1-2)Man(a1-2)Man(a1-3)]Man
# Procedure, shortened: as §1
# [24] = target: Man(a1-2)Man(a1-6)[Man(a1-3)]Man(a1-6)[Man(a1-2)Man(a1-2)Man(a1-3)]Man(b1-4)GlcNAc(b1-4)GlcNAc
# Procedure, shortened: as §1
# [25] = target: Man(a1-3)[Man(a1-6)]Man(a1-6)[Man(a1-3)]Man(b1-4)GlcNAc(b1-4)GlcNAc
# Procedure, shortened: as §1
# [26] = target: Man(a1-3)[Man(a1-6)]Man(b1-4)GlcNAc(b1-4)GlcNAc
# Procedure, shortened: as §1
# [27] = target: Neu5Ac(a2-3)Gal(b1-3)GlcNAc
# Procedure, shortened: as §1
# [28] = target: Neu5Ac(a2-3)Gal(b1-3)GlcNAc(b1-2)[Neu5Ac(a2-3)Gal(b1-3)GlcNAc(b1-4)]Man(a1-6)[Neu5Ac(a2-3)Gal(b1-3)GlcNAc(b1-2)Man(a1-3)]Man(b1-4)GlcNAc(b1-4)GlcNAc
# Procedure, shortened: as §1
# [29] = target: Neu5Ac(a2-3)Gal(b1-4)GlcNAc(b1-2)Man
# Procedure, shortened: as §1
# [30] = target: Neu5Ac(a2-3)Gal(b1-4)GlcNAc(b1-2)Man(a1-3)[Neu5Ac(a2-6)Gal(b1-4)GlcNAc(b1-2)Man(a1-6)]Man(b1-4)GlcNAc(b1-4)GlcNAc
# Procedure, shortened: as §1
# [31] = target: Neu5Ac(a2-3)Gal(b1-4)GlcNAc(b1-3)Gal(b1-4)GlcNAc(b1-6)[Gal(b1-3)]GalNAc
# Procedure, shortened: as §1
# [32] = target: Neu5Ac(a2-3)Gal(b1-4)GlcNAc(b1-6)[Neu5Ac(a2-3)Gal(b1-3)]GalNAc
# Procedure, shortened: as §1
# [33] = target: Neu5Ac(a2-3)Gal6S(b1-4)[Fuc(a1-3)]GlcNAc
# Procedure, shortened: as §1
# [34] = target: Neu5Ac(a2-6)Gal(b1-4)GlcNAc
# Procedure, shortened: as §1
# [35] = target: Neu5Ac(a2-6)Gal(b1-4)GlcNAc(b1-2)Man(a1-3)[Man(a1-6)]Man(b1-4)GlcNAc(b1-4)GlcNAc
# Procedure, shortened: as §1
# [36] = target: Neu5Ac(a2-6)Gal(b1-4)GlcNAc(b1-2)Man(a1-3)[Neu5Ac(a2-3)Gal(b1-4)GlcNAc(b1-2)Man(a1-6)]Man(b1-4)GlcNAc(b1-4)GlcNAc
# Procedure, shortened: as §1
# [37] = target: Neu5Ac(a2-8)Neu5Ac(a2-3)Gal(b1-3)GalNAc(b1-4)[Neu5Ac(a2-8)Neu5Ac(a2-3)]Gal(b1-4)Glc
# Procedure, shortened: as §1
# [38] = target: Neu5Gc(a2-3)Gal(b1-3)[Fuc(a1-4)]GlcNAc
# Procedure, shortened: as §1
# [39] = target: Neu5Gc(a2-3)Gal(b1-4)GlcNAc
# Procedure, shortened: as §1
# [40] = target: Neu5Gc(a2-3)Gal(b1-4)[Fuc(a1-3)]GlcNAc
# Procedure, shortened: as §1
binder,measurement,setting,value
B1,glycan array binding signal (z-score),[1],-0.141
same,glycan array binding signal (z-score),Fuc(a1-2)Gal(b1-4)Glc6S,0.286
same,glycan array binding signal (z-score),[2],-0.386
same,glycan array binding signal (z-score),Fuc(a1-2)Gal6S(b1-4)Glc,-0.427
same,glycan array binding signal (z-score),[3],3.58
same,glycan array binding signal (z-score),[4],5.02
same,glycan array binding signal (z-score),[5],4.8
same,glycan array binding signal (z-score),[6],4.22
same,glycan array binding signal (z-score),[7],0.118
same,glycan array binding signal (z-score),[8],-0.432
same,glycan array binding signal (z-score),Gal(a1-3)Gal(b1-4)GlcNAc,0.236
same,glycan array binding signal (z-score),Gal(b1-2)Gal,-0.401
same,glycan array binding signal (z-score),[9],0.32
same,glycan array binding signal (z-score),[10],-0.413
same,glycan array binding signal (z-score),[11],0.294
same,glycan array binding signal (z-score),[12],2.43
same,glycan array binding signal (z-score),[13],-0.42
same,glycan array binding signal (z-score),Gal3S(b1-4)Glc,0.286
same,glycan array binding signal (z-score),Gal4S(b1-4)GlcNAc,-0.395
same,glycan array binding signal (z-score),[14],0.145
same,glycan array binding signal (z-score),GlcA(b1-3)Gal,-0.451
same,glycan array binding signal (z-score),GlcNAc(b1-3)Gal,-0.434
same,glycan array binding signal (z-score),[15],-0.425
same,glycan array binding signal (z-score),GlcNAc(b1-4)GlcNAc,-0.449
same,glycan array binding signal (z-score),[16],0.949
same,glycan array binding signal (z-score),[17],0.196
same,glycan array binding signal (z-score),[18],-0.45
same,glycan array binding signal (z-score),[19],-0.442
same,glycan array binding signal (z-score),[20],-0.365
same,glycan array binding signal (z-score),[21],-0.452
B2,glycan array binding signal (z-score),GlcNAc(b1-3)GalNAc,-0.639
same,glycan array binding signal (z-score),[22],0.46
same,glycan array binding signal (z-score),GlcNAc(b1-6)GalNAc,0.427
same,glycan array binding signal (z-score),[23],0.422
same,glycan array binding signal (z-score),[24],-0.445
same,glycan array binding signal (z-score),[25],-0.113
same,glycan array binding signal (z-score),[26],-0.343
same,glycan array binding signal (z-score),[27],-0.413
same,glycan array binding signal (z-score),[28],-0.094
same,glycan array binding signal (z-score),[29],-0.604
same,glycan array binding signal (z-score),[30],0.582
same,glycan array binding signal (z-score),[31],-0.924
same,glycan array binding signal (z-score),[32],-0.226
same,glycan array binding signal (z-score),[33],-0.291
same,glycan array binding signal (z-score),[34],-0.353
same,glycan array binding signal (z-score),[35],-1.15
same,glycan array binding signal (z-score),[36],-0.438
same,glycan array binding signal (z-score),[37],1.66
same,glycan array binding signal (z-score),[38],-0.44
same,glycan array binding signal (z-score),[39],-0.032
same,glycan array binding signal (z-score),[40],-0.174
